This note sets out measurements from PubChem BioAssay (NCATS).

Inconclusive results are not listed. A number with no mark means an inactive call. The call rests on the fitted dose curve; in most records, active means well fitted cell-killing curve with a large enough effect; inconclusive means small, poorly fitted or top-dose-only effect; inactive means flat fitted curve, though single readings scatter.

This assay is described as follows: Cell Viability - LYMP2-020 (AID 986).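 Further: cells exposed to compound for 24 h at 37 °C; plate controls were DMSO only for no effect and tetraoctylammonium bromide at 92 µM for full effect; nearly all actives have a fitted effect of over 55% in size.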 The conditions noted are these: series mostly up to 92.2 µM; activity change, negative = viability loss: at the top concentration. In short, it runs like this:
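Seed 2500 cells per well and incubate 5 hr at 37 C. Add compounds at a concentration series and incubate 24 hr at 37 C. Add CellTiter-Glo, wait 30 min at RT, read luminescence, and fit a Hill curve for AC50.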
For the compound `Oc1cccc(Cl)c1Cl`, the “activity change, negative = viability loss” value is -5.18%.
As to `CCC/C=N/O`, the “activity change, negative = viability loss” value was -3.87%.
Regarding `Nc1cccc2ccccc12`, the “activity change, negative = viability loss” value is -27.2%.
For `Cc1cnc[nH]1` the value was -1.01%; for `CN(C)N=O`, -15%; for `COc1c(C(C)(C)C)cc([N+](=O)[O-])c(C)c1[N+](=O)[O-]`, 0.556%.
In the case of `C=C(Cl)CCl`, the “activity change, negative = viability loss” value is -1.46%.
Under `ClCCOCOCCCl` stands 2.85%; under `CC12CC1(C)C(=O)N(c1cc(Cl)cc(Cl)c1)C2=O` (stereo not given), 1.5%; under `Cl/C=C/Cl`, 8.74%.
For `C1CC2OC2CC1C1CO1` (stereo not given) the value was -5.15%.
Turning to `Brc1cccc(-c2ccccc2)c1`, the “activity change, negative = viability loss” value is -3.75%.
`Oc1c(Cl)cccc1Cl`: the “activity change, negative = viability loss” value is 1.68%.
For `ClCCOCCCl` the value was 6.88%.
For `CCNCC` the value was 1.01%; for `CC(C)C#N`, 3.01%; for `c1ccc2c(c1)CCNC2`, -8.28%.
Under `CCBr` stands -9.86%; under `O=[N+]([O-])c1ccc(Cl)c(Cl)c1Cl`, 0.475%.
On to `N#CCCC#N`, for which the “activity change, negative = viability loss” value was -1.85%.
Under `Cc1ccccc1[N+](=O)[O-]` stands -3.47%; under `OCCBr`, -1.67%; under `C=CC(=O)OCCN(C)C`, -4.77%.
For `CC(C)(C)C(O)(CCc1ccc(Cl)cc1)Cn1cncn1` (stereo not given) the value was -17.6%; for `N#CCCCCC#N`, 9.12%; for `CN=C=O`, 7.89%.
For `c1ccc(C2CO2)cc1` (stereo not given) the value was 4.1%.
For `CCCCCC[N+](=O)[O-]`, the “activity change, negative = viability loss” value is 5.03%.
`OCC(Cl)CCl` (stereo not given): the “activity change, negative = viability loss” value was -3.07%.
For `COc1ccc(C=O)cc1`, the “activity change, negative = viability loss” value is -2.85%.
Turning to `Nc1ccc(Cl)c(Cl)c1`, the “activity change, negative = viability loss” value is -10.4%.
Consider `CC(=O)[O-].CC(=O)[O-].CC(=O)[O-].[Cr+3]`, for which the “activity change, negative = viability loss” value was -3.27%.
Under `CC(=O)CCC(C)=O` stands 5.88%; under `C=CC(=O)OCC(CC)CCCC` (stereo not given), -2.48%; under `CC(C#N)CCC#N` (stereo not given), -1.99%.
